Among the data in PubChem BioAssay (NCI) are growth values, retold here.

The structures appear in SMILES notation. About 83,000 compounds went through this panel and 20% of them were active in at least one assay; those are over-represented in the sample as a whole.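 Results are percent growth after 48 hours of single-concentration exposure. 100 means growth as in untreated cells, lower positive values show inhibition; negative values down to -100 show cell death.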 Calls of active or inactive are those of the source. Rule for the calls: active = growth percent below 10; inactive = the rest.

The test relates to RPMI-8226 leukemia. Nature of the test: NCI-60 one-dose screen, 48 h (100 = growth as untreated, 0 = no growth, -100 = all killed). The note with it: 10 µM unless noted.
Regarding `N#C/C(=C\c1ccc(-c2ccc(Cl)cc2)o1)C(=O)Nc1ncc(Cc2ccc(Br)cc2)s1`, the growth was 64.1% (inactive).
For the compound `O=C(COc1ccc(/C=C2\C(=O)Nc3ccc(Cl)cc32)cc1)Nc1ccc(Cl)cc1`, the growth is 68.7% (inactive).
Then `CC(O)c1cccc(/C(N)=N/C(N)=N/c2nc3ccccc3s2)c1` (stereo not given), with 67.3% (inactive); and `O=C(CN1CCN(c2cc(=O)[nH]c3ccc(F)cc23)CC1)N(c1ccccc1)c1ccccc1`, with 115% (inactive); and `Cn1c(SCC(=O)c2ccc(Br)cc2)nc2ccccc2c1=O`, with 77.7% (inactive).
The result for `NC(N)=NS(=O)(=O)c1ccc(N=Nc2c(N)nn(-c3ccc([N+](=O)[O-])cc3[N+](=O)[O-])c2N)cc1` reads 99.1% (inactive).
Then `Cc1cc2nc3c4cc(C#N)ccc4n(CCN(C)C)c3nc2cc1C`, with -17.7% (active); and `O=C(CCCCCCN1CC(=O)N2[C@@H](c3cccs3)c3[nH]c4ccccc4c3C[C@H]2C1=O)NO`, with 55% (inactive); and `O=C(CSc1nc2ccccc2c(=O)n1CCc1ccccc1)Nc1ccc(S(=O)(=O)Nc2ccc(Cl)nn2)cc1`, with 102% (inactive).
For `CC1=C(C)C(=O)C(Nc2ccc(C)c(C)c2)=C(Br)C1=O`, the growth was 29.8% (inactive).
Turning to `COc1cc(/C=C2/C(=O)Nc3ccc(Cl)cc32)ccc1OCc1ccc(Cl)cc1`, the growth is 100% (inactive).
Then `Cc1ccc2c(n1)C(=O)C(Cl)=C(Nc1ccc(C(C)C)cc1)C2=O`, with -21.7% (active).
The result for `CN1CCN(c2ccc(Nc3nc(NCCNS(=O)(=O)c4ccccc4)c4sccc4n3)cc2)CC1` reads 102% (inactive).
On to `CNC(=O)c1cc(N2CCc3cc(NC(=O)Nc4ccc(N5CCN(C)CC5)c(C(F)(F)F)c4)ccc32)ccn1`, for which the growth is -16.4% (active).
With `C=C(C)[C@@H]1CC[C@]2(COCCCNCCCN)CC[C@]3(C)[C@H](CC[C@@H]4[C@@]5(C)CC[C@H](O)C(C)(C)[C@@H]5CC[C@]43C)[C@@H]12`, the growth is -35.3% (active).
As for `CN1CCN(Cc2ccc(NC(=O)c3cncc(C#Cc4cnc5ccc(OCC6COC6)nn45)c3)cc2C(F)(F)F)CC1`, the growth is -24.4% (active).
`CCN(CC)S(=O)(=O)c1ccc(-c2nc(C(Cl)Cl)nc3cc(-c4ccc(F)cc4)nn23)cc1`: the growth was 6.42% (active).
As to `O=C(COc1ccc(/C=C2\C(=O)Nc3ccc(F)cc32)cc1)Nc1ccccc1`, the growth is 103% (inactive).
Turning to `CN1CCN(c2ccc(Nc3nc(NCCCNS(=O)(=O)c4ccc(F)cc4)c4sccc4n3)cc2)CC1`, the growth is 12.5% (inactive).
For `COc1cccc(N2CCN(C3=C(Cl)C(=O)c4ncccc4C3=O)CC2)c1`, the growth was 55.8% (inactive).
For `C#CCOc1cccc(-c2nc(N)nc(Nc3ccccc3SSc3ccccc3Nc3nc(N)nc(-c4cccc(OCC#C)c4)n3)n2)c1`, the growth was 22% (inactive).
Take `O=C(CSc1nnc(-c2ccc(Cl)cc2)n1-c1ccccc1)Nc1ccc(Cl)cc1`: the growth was 31% (inactive).
For `NC(=O)n1c(=O)n(-c2cccc(C(F)(F)F)c2)c(=O)c2cc(-c3ccc(F)cc3F)ccc21`, the growth was -30.6% (active).
The result for `C#CCOc1ccc(/C=N/Nc2nc(-c3ccc(OC)cc3)cs2)cc1` reads 53.3% (inactive); that for `O=C(CSc1nnc(-c2ccc(Cl)cc2)n1-c1ccccc1)Nc1ccccc1Cl`, 35.4% (inactive).
The result for `CCOC(=O)c1c(NC(=O)c2cccc(C(F)(F)F)c2)sc2c3c(ccc12)OCN(C)C3` reads -47.6% (active).
As to `CN1CCN(Cc2ccc(NC(=O)c3cncc(C#Cc4cnc5ccc(OCCCS(C)(=O)=O)nn45)c3)cc2C(F)(F)F)CC1`, the growth is -3.99% (active).
For the compound `CCOC(=O)c1c(NCC(=O)Nc2cccc([N+](=O)[O-])c2)sc(C(C)=O)c1C`, the growth is -14.1% (active).
Take `N#Cc1c(-c2cccs2)cc(-c2cnccn2)nc1SCC(=O)N/N=C/c1ccccc1`: the growth was -23.7% (active).
As for `CN1CCN(Cc2ccc(NC(=O)c3cncc(C#Cc4cnc5ccc(O[C@@H]6CCOC6)nn45)c3)cc2C(F)(F)F)CC1`, the growth was -24.1% (active).
Take `O=C(CCCCCCNC(=O)c1csc(Br)n1)NO`: the growth is 2.81% (active).
On to `O=C(NCCNc1cc(-c2cn(-c3ccccc3)nc2-c2cccc(O)c2)ccn1)Nc1cc(C(F)(F)F)cc(C(F)(F)F)c1`, for which the growth was 94.7% (inactive).
Then `COC(=O)c1ccc(NC2=C(Cl)C(=O)c3nc(C)ccc3C2=O)cc1`, with 36.9% (inactive); and `CCOP(=O)(OCC)OC[C@]12CCC(C)(C)C[C@H]1C1=CC[C@@H]3[C@@]4(C)CC[C@H](OP(=O)(OCC)OCC)C(C)(C)[C@@H]4CC[C@@]3(C)[C@]1(C)CC2`, with 5.23% (active); and `C/C(=N/N)c1nnn(-c2ccc(Br)cc2)c1C`, with 105% (inactive).
Consider `O=C(N/N=C\c1ccc(F)cc1)c1ccc2nc(-c3ccc(Br)cc3)[nH]c2c1`, for which the growth is 63.5% (inactive).
As to `O=C1Nc2ccc(F)cc2/C1=C\C(=O)c1ccc(NS(=O)(=O)c2ccccc2)cc1`, the growth is 67.6% (inactive).
On to `CCCCCc1ccc(S(=O)(=O)Nc2cc(-c3csc(N)n3)ccc2OC)cc1`, for which the growth is 78.2% (inactive).
The result for `CN1CCN(c2ccc(Nc3nc(NCCNS(=O)(=O)c4ccc5ccccc5c4)c4sccc4n3)cc2)CC1` reads 49.8% (inactive).
Turning to `CCn1c2ccc(/C=N/N(C)S(=O)(=O)CCN(C)C)cc2c2cc(/C=N/N(C)S(=O)(=O)CCN(C)C)ccc21`, the growth was 65.2% (inactive).
